The campaign covered roughly 1,400 compounds. About 380 (27%) were called active. This is one part of the list. Values without a mark were called inactive.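 The calls were made as follows: active = mean inhibition above 50% across duplicate retests at 10 µM; inactive = the rest.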

This assay can be described thus: inhibition of NALP1/ASC/caspase-1 reporter signal in yeast, confirmation, NALP1 inhibitor project, S. cerevisiae, luminescence, single concentration (AID 488841).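 Also: plate controls were DMSO in galactose medium for no effect and cells in plain SD medium for full effect.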 Conditions: S. cerevisiae NALP1/ASC/Caspase-1 reporter, beta-gal luminescence; at 10 µM; active compounds read high.
In the case of `CCOC(=O)c1[nH]c2ccc(Br)cc2c1NC(=O)CCN1CCC(C)CC1`, the inhibition – broadly, the drop in the measured response relative to a control, in per cent – was 32.4%. For `Cc1ccccc1OCC(=O)Nc1sc2c(c1C#N)CCC2`, the inhibition was 16.7%. The value for `O=C(Nc1cccc(-c2nc3ncccc3o2)c1)c1cc2ccccc2o1` was 46.4%; that for `COc1ccc(OCCCC(=O)Oc2ccc(OC)cc2)cc1` was 42.6%.

On to `CCCCNC(=O)Nc1nnc(-c2ccc(Cl)cc2)o1`, for which the inhibition is 44.9%. The result for `Cc1ccc(C(=O)/C=C\C(=O)c2ccc(C)cc2)cc1` reads 51.1% (active); that for `CNc1nc(SCc2ccccc2Cl)nc2c1CCCC2`, 99% (active); that for `COc1ccc(C2=NN3C(=O)c4c(ccc(OC)c4OC)C3C2)cc1` (stereo not given), 37.6%. The value for `Cc1ccc(S(=O)(=O)NCC(=O)N(CC(=O)NC(C)(C)C)Cc2cccs2)cc1` was 31.3%; that for `C=C1SC(Nc2c(C)cccc2C)=NC12CCCCC2` was 29.4%; that for `Clc1ccc(OCCCN2CCCC2)cc1Cl` was 39.5%. The value for `CCCCn1cnc2c1c(=O)[nH]c(=O)n2CCCC` was 21.8%; that for `CNC(=O)C(NC(=O)c1ccccc1)=C(C)C` was 30.4%; that for `CCN(CC)c1ccc(NC(=O)Cn2cc3c(n2)CCC(C)C3)c(C)c1` (stereo not given) was 50.9% (active).

`COC(=O)c1ccccc1NC(=O)C1CCCN(S(=O)(=O)c2ccc(OC)cc2)C1` (stereo not given): the inhibition was 66.3% (active). The result for `Cc1nc2ccc(NC(=O)c3cc([N+](=O)[O-])cc([N+](=O)[O-])c3Cl)cc2s1` reads 40.5%; that for `CN1CCC(Oc2ccc(Sc3ccccc3)cc2)CC1`, 40.1%; that for `CCOCCCn1c(=NC(C)=O)c(C(=O)OCC)cc2c(=O)n3ccccc3nc21`, 23.1%. Take `CCOC(=O)N1CCN(CC(O)COc2ccccc2C(C)(C)C)CC1` (stereo not given): the inhibition is 42.4%. On to `OCCN(CCO)c1ncnc2c1oc1ccc(Br)cc12`, for which the inhibition is 31.3%. The result for `Cc1cc(C(C)(C)C)cc(S(=O)(=O)Nc2ccc(O)c(C(=O)O)c2)c1C` reads 24.9%; that for `Cc1cccc(C(=O)NNC(=O)CN2C(=O)c3ccccc3C2=O)c1`, 24.9%.

On to `NC(=NCCc1ccc(Cl)cc1)NS(=O)(=O)c1ccc(F)cc1`, for which the inhibition is 23.1%. The result for `CC(=O)Nc1sc2c(c1-c1nc3ccccc3s1)CCN(C(C)C)C2` reads 92.9% (active). As to `O=C(Nc1ccc2c(c1)Cc1ccccc1-2)c1ccncc1`, the inhibition is 64.8% (active). The result for `CNc1ccc(/C=C/C(=O)c2ccc3c(c2)OCCO3)cc1[N+](=O)[O-]` reads 52.8% (active); that for `Cn1c(N)c(C(=O)COC(=O)C2(c3ccc(Cl)cc3)CCCC2)c(=O)n(C)c1=O`, 28.2%. Regarding `COc1ccccc1-c1nnc2sc(COc3ccc(Cl)cc3)nn12`, the inhibition is 49.2%. With `Cc1ccc(OC(=S)Nc2ccc(O)cc2)cc1`, the inhibition is 90.7% (active).

As for `CCN1/C(=C/c2ccc3cc(C)ccc3[n+]2CC)Sc2ccccc21`, the inhibition is 101% (active). The value for `Cc1ccc2cc(CN(Cc3ccco3)C(=O)NC3CCCCC3)c(=O)[nH]c2c1C` was 18.7%. The result for `Clc1ccc(SCCCCN2CCOCC2)cc1` reads 33%; that for `CNC(=O)c1nnsc1S(=O)(=O)c1ccc(Cl)cc1`, 86.2% (active). As for `COc1ccc(C2NCCc3c2[nH]c2ccccc32)cc1CSc1nc2ccccc2s1` (stereo not given), the inhibition is 45.4%. The value for `CC(NC(=O)/C(C#N)=C/c1ccc([N+](=O)[O-])o1)c1ccccc1` (stereo not given) was 52.1% (active); that for `N#Cc1ccc(-c2ccc(Cl)cc2)nc1SCC(=O)c1cccc(Cl)c1` was 26.4%; that for `Cc1cc2ccccn2c1C(C[N+](=O)[O-])c1ccc(N(C)C)cc1` (stereo not given) was 31.1%. The value for `CCOc1ccc(NC2=C(OC)C(=O)c3ccccc3C2=O)cc1` was 39.5%. The value for `COc1ccc(/C=C/C(=O)Nc2ccc3c(c2)CCC3)cc1OC` was 79.2% (active); that for `COc1ccc(NC(=O)c2sc(N3CCOCC3)nc2-c2ccccc2)c(OC)c1` was 48.4%; that for `Cc1cccc(/C(N)=N/OC(=O)c2ccc3c(c2)OCO3)c1` was 54.1% (active).

For the compound `c1ccc(Nc2ccccn2)cc1`, the inhibition was 27.3%. The value for `CC1CC(C)CN(S(=O)(=O)c2ccc(C(=O)NCc3ccc4c(c3)OCO4)cc2)C1` (stereo not given) was 24.1%; that for `O=C(/C=C/c1ccc2c(c1)OCCCO2)c1ccccc1O` was 61.6% (active); that for `CC(C)C(C(=O)O)N1C(=O)/C(=C/c2cccn2C)SC1=S` (stereo not given) was 42.4%.

`CCN(c1ccccc1)S(=O)(=O)c1cc(NC(=O)Nc2ccccc2C#N)ccc1Cl`: the inhibition was 17.4%.

Turning to `c1cc2c3c(cccc3c1)NC1(CCCCCC1)N2`, the inhibition is 13.9%. The value for `COc1ccc(/C=C\c2onc(C)c2S(=O)(=O)N2CCC(C(=O)NCc3ccco3)CC2)cc1` was 41.2%; that for `O=[N+]([O-])c1ccc2nc(-c3ccccn3)[nH]c2c1` was 47.6%. As to `COc1cccc(OCc2ccc(C(=O)NCC3CCCO3)cc2)c1` (stereo not given), the inhibition was 36.2%. With `COc1ccc(N(CCC#N)S(=O)(=O)c2ccc(Cl)cc2)cc1`, the inhibition was 26.2%. The result for `CCOc1ccc(C(=O)NC(=S)Nc2ccccc2N2CCCCC2)cc1[N+](=O)[O-]` reads 43.9%. The result for `CCCCNC(=O)Nc1cc(C)on1` reads 23.2%; that for `Brc1ccc(C=Nc2ccc(Nc3ccccc3)cc2)s1`, 51.1% (active). Regarding `CCn1c(SCC(=O)Nc2oc(-c3ccccc3)c(-c3ccccc3)c2C#N)nnc1-c1cc(OC)cc(OC)c1`, the inhibition is 22.6%. Turning to `NC(=S)N/N=C/c1coc2c(ccc3ccccc32)c1=O`, the inhibition was 34.1%. In the case of `CCOC(=O)/C=C/C(=O)Nc1nccs1`, the inhibition was 45.4%. The result for `C=CCc1cc(Cl)ccc1OCCNCCCOC` reads 45.8%; that for `CCOC(=O)CCCNC(=O)COC(=O)c1ccc(O)cc1`, 23.1%. The result for `Clc1ccc(OCCOCCN2CCc3ccccc3C2)c(Cl)c1` reads 52.3% (active); that for `O=P(CCCCCCCCCP(=O)(c1ccccc1)c1ccccc1)(c1ccccc1)c1ccccc1`, 39%; that for `CC1CCCCC1NC(=O)/C(C#N)=C/c1ccccc1F` (stereo not given), 39.8%. The result for `O=C(COC(=O)c1cccs1)Nc1nc(-c2ccccc2)cs1` reads 34%. With `COc1ccc(Nc2cc(C)c3ccc(O)cc3n2)cc1`, the inhibition is 89.7% (active).

For the compound `CC1CCCCN1C(=S)NCCc1ccccc1` (stereo not given), the inhibition is 47.7%. The result for `CC(C)NC(=O)CCCOc1ccc(Cl)cc1Cl` reads 54.9% (active); that for `COc1ccc(C(C)C)cc1S(=O)(=O)n1cnc(C)c1`, 18.5%.

As for `O=C(NC(=S)Nc1cccnc1)c1cc2ccccc2o1`, the inhibition was 55.4% (active).

With `COC(=O)c1c(NC(=O)C2CCCO2)sc2c1CCC2` (stereo not given), the inhibition was 39.9%. The value for `O=C(COC(=O)c1ccc(-c2ccc([N+](=O)[O-])cc2)o1)NC(=O)NC1CCCCC1` was 37.8%; that for `COc1ccc2cc(/C=N/O)c(Cl)nc2c1` was 46.1%; that for `c1ccc(-c2nc3cc4ccccc4cc3[nH]2)nc1` was 73.2% (active).

For the compound `CC(OC(=O)CC(NC(=O)c1ccccc1Cl)c1ccccc1)C(=O)Nc1cccc(Cl)c1Cl` (stereo not given), the inhibition was 29.8%.

With `CCOC(=O)c1c(O)c2cc(Cl)ccc2n(CC)c1=O`, the inhibition was 40.1%.

With `Clc1ccc(Cn2c(/C=C/c3ccco3)nc3ccccc32)cc1`, the inhibition was 29.2%.

Consider `COC(=O)c1sccc1NC(=O)c1csc(C)c1`, for which the inhibition is 54% (active). The result for `Fc1ccccc1-c1ccc(/C=N/Nc2nc3ccccc3[nH]2)o1` reads 60.4% (active). The value for `CN(Cc1ccccc1)c1ncnc2c1cnn2-c1ccccc1` was 49.5%; that for `CCN1/C(=C/c2ccc3ccc(C)cc3[n+]2CC)Sc2ccccc21` was 21.4%. The result for `CC1=NN(c2ccc(C)cc2C)C(=O)C1C(c1cccc(O)c1)C1C(=O)N(c2ccc(C)cc2C)N=C1C` (stereo not given) reads 38%; that for `CC1(C)NC(=O)N(CCCCOc2ccc3ccccc3c2Cl)C1=O`, 38.6%; that for `CN1CCN(S(=O)(=O)c2ccc(NC(=S)NC(=O)C(C)(C)C)cc2)CC1`, 26.6%. In the case of `O=S(=O)(CC(CN1CCCC1)N1CCCC1)c1ccc2ccccc2c1` (stereo not given), the inhibition is 21.4%. The result for `CC(C)(C)c1cc2cccnc2n1Cc1cccc(Cl)c1` reads 35.9%.

For the compound `COc1ccc2c(c1)C1=NN(/C(C)=C/C(C)=O)C(c3ccc(F)cc3)C1CC2` (stereo not given), the inhibition is 42.4%. The value for `CCOC(=O)COc1ccc2ccccc2c1/C=C/[N+](=O)[O-]` was 99.7% (active); that for `CC/C(=N\NC(=O)c1ccccc1Cl)c1ccc(Br)s1` was 38.6%. The result for `O=C(CCC1CCCCC1)N1CCN(Cc2ccc3c(c2)OCO3)CC1` reads 59.6% (active); that for `C#C[C@]1(O)CC[C@H]2[C@@H]3CCC4=C(CCC(=O)C4)[C@H]3CC[C@@]21C`, 59.2% (active). The result for `COC(=O)C(Cc1ccccc1)NC(=O)COc1ccc(C(C)(C)C)cc1` (stereo not given) reads 36.6%. Consider `O=S(=O)(N1CCCCC1)N1CCN(c2ccc(F)cc2)CC1`, for which the inhibition is 29.6%.

As to `COn1c2c(c3c4nonc4ccc31)CCCC2`, the inhibition is 30.4%. On to `CCOC(=O)c1nnc(-c2ccc(C)cc2)nc1Sc1ccc(Cl)cc1`, for which the inhibition was 10.3%. The value for `O=C(Nc1cc(Cl)ccc1-n1cncn1)c1ccc([N+](=O)[O-])s1` was 90.7% (active). Regarding `CCOc1ccccc1C(=O)OCC(=O)Nc1ccc(N2CCCCC2)cc1`, the inhibition was 36.1%. Take `CN(C#N)c1nc(Cl)nc(Nc2cccc(Cl)c2)n1`: the inhibition is 23.4%.

Take `Cc1[nH]n(-c2ccccc2)c(=O)c1C(C[N+](=O)[O-])c1ccc(Cl)cc1` (stereo not given): the inhibition is 77.5% (active). The value for `COC(=O)c1c(NC(NC(=O)C(C)C)C(Cl)(Cl)Cl)sc2c1CCC2` (stereo not given) was 21%; that for `O=c1c(O)c(-c2cccs2)oc2ccccc12` was 78% (active). The result for `CN(C)S(=O)(=O)c1cccc2c1C(=O)c1ccccc1C2=O` reads 39.2%.

The values above are taken from PubChem BioAssay AID488841 (Sanford-Burnham Center for Chemical Genomics, 2010).
